Experiment [1] addresses human Peripheral-type Benzodiazepine Receptor (PBR), TSPO (gene 706) (UniProt P30536). The experiment in a line: NVS_MP_hPBR: NovaScreen (NVS) Membrane Protein Assay for human Peripheral-type Benzodiazepine Receptor (PBR) (AID 2283331).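 Note: hits reduce radioligand binding relative to DMSO baseline.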 The procedure, abridged: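 Radioligand displacement on human colonic cell membranes, 1 h incubation; bound radioactivity by filtration and scintillation counting. Primary screen in duplicate at 25 uM single concentration, actives followed up in concentration series; loss of binding versus DMSO.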

The target of experiment [2] is rat Peripheral-type Benzodiazepine Receptor (PBR), Tspo (gene 24230) (UniProt P16257). The experiment in a line: NVS_MP_rPBR: NovaScreen (NVS) Membrane Protein Assay for rat Peripheral-type Benzodiazepine Receptor (PBR) (AID 2283335). Summed up: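 Radioligand displacement, rat kidney membrane prep, 1 h exposure, filter-based scintillation read; DMSO baseline, loss-of-signal scored. Primary screen at 25 uM in duplicate, actives followed up in concentration series.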
Chain of rat Peripheral-type Benzodiazepine Receptor (PBR), Tspo (gene 24230) (P16257 whole entry, looked up): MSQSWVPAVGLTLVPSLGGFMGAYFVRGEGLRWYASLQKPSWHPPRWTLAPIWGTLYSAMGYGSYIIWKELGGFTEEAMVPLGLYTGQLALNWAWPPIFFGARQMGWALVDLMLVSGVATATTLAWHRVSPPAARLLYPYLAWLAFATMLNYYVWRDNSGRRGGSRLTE

Experiment [3] deals with bovine Gamma-Aminobutyric Acid Type A Receptor BDZ, alpha 5 site (GABARa5), GABRA5 (gene 523515) (UniProt Q08E50). The experiment in a line: NVS_LGIC_bGABARa5: NovaScreen (NVS) Ligand-Gated Ion Channel Assay for bovine Gamma-Aminobutyric Acid Type A Receptor BDZ, alpha 5 site (GABARa5) (AID 2283323). The procedure, abridged: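 Radioligand competitive displacement binding on bovine hippocampal membranes, read 1 hr after dosing by filter-based scintillation counting. Primary screen at 25 uM in duplicate; actives (e.g. ≥30% inhibition) then run in concentration-response up to 50 uM.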

Experiment [4] has as its target bovine Gamma-Aminobutyric Acid Type A Receptor Agonist (GABAR Agonist), GABRA1 (gene 780973) (UniProt P08219). The experiment in a line: NVS_LGIC_bGABAR_Agonist: NovaScreen (NVS) Ligand-Gated Ion Channel Assay for bovine Gamma-Aminobutyric Acid Type A Receptor Agonist (GABAR Agonist) (AID 2283338). Summed up: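 Radioligand binding to bovine cerebellar membranes in agonist format, read by filter-based scintillation counting after 1 h. Primary screen in duplicate at 25 uM, with actives followed in concentration series. Gain of signal versus DMSO.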

Experiment [5] has as its target rat Glutamate, AMPA Site (AMPA), Gria1 (gene 50592) (UniProt P19490). The experiment in a line: NVS_LGIC_rAMPA: NovaScreen (NVS) Ligand-Gated Ion Channel Assay for rat Glutamate, AMPA Site (AMPA) (AID 2283324). Summed up:
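Rat forebrain membranes; radioligand binding read 1 h after dosing by filtration and scintillation counting. Duplicate single-point screen at 25 uM, then concentration-response to 50 uM for threshold hits (e.g. 30% inhibition); loss of signal vs DMSO.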

Experiment [6] concerns the target rat Thyrotropin Releasing Hormone Receptor (TRH), Trhr (gene 25570) (UniProt Q01717). The experiment in a line: NVS_GPCR_rTRH: NovaScreen (NVS) G Protein-Coupled Receptor Assay for rat Thyrotropin Releasing Hormone Receptor (TRH) (AID 2283329).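 Note: hit means lower bound tracer signal versus DMSO baseline.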 Summed up:
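Test compounds are screened at 25 uM in duplicate against radioligand binding in rat forebrain membranes, with active pairs followed up over a concentration range. Detection uses filter-based radiodetection after a 4 h exposure.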

Experiment [7] concerns guinea pig Histamine Receptor (H2), gene 100729734. The experiment in a line: NVS_GPCR_gH2: NovaScreen (NVS) G Protein-Coupled Receptor Assay for guinea pig Histamine Receptor (H2) (AID 2283342). Summed up: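 Radioligand displacement on guinea pig striatal membranes, 1 h after dosing, filter-based scintillation counting; loss of signal versus DMSO. Single-point screen at 25 uM in duplicate, then concentration-response up to 50 uM.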

The target of experiment [8] is human Serotonin, 5-Hydroxytryptamine Receptor 3 (5HT3), HTR3A (gene 3359) (UniProt P46098). The experiment in a line: NVS_LGIC_h5HT3: NovaScreen (NVS) Ligand-Gated Ion Channel Assay for human Serotonin, 5-Hydroxytryptamine Receptor 3 (5HT3) (AID 2283325). Summed up:
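Radioligand displacement binding to human 5-HT3 from HEK293 membranes, read by filter-based scintillation counting after 1 h. Screen at 25 uM in duplicate; chemicals passing threshold were retested in concentration-response up to 50 uM.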

Experiment [9] concerns the target rat Oxytocin Receptor (OXT), Oxtr (gene 25342) (UniProt P70536). The experiment in a line: NVS_GPCR_rOXT: NovaScreen (NVS) G Protein-Coupled Receptor Assay for rat Oxytocin Receptor (OXT) (AID 2283330). Summed up: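 Radioligand displacement on rat uterine membranes, 1 h incubation, filter-based scintillation counting. Chemicals were screened in duplicate at 25 uM, and those passing threshold were retested in concentration-response up to 50 uM. Loss of binding was fitted versus DMSO.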

Experiment [10] concerns the target rat Gamma-Aminobutyric Acid Type A Receptor, Non-Selective (GABAR-NonSelective), Gabra1 (gene 29705) (UniProt P62813). The experiment in a line: NVS_LGIC_rGABAR_NonSelective: NovaScreen (NVS) Ligand-Gated Ion Channel Assay for rat Gamma-Aminobutyric Acid Type A Receptor, Non-Selective (GABAR-NonSelective) (AID 2283326). The procedure, abridged:
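Radioligand displacement on rat whole-brain extract, 1 h, filter scintillation readout; signal loss fitted versus DMSO. Primary screen in duplicate at 25 uM; hits (e.g. ≥30% inhibition) retested in concentration-response up to 50 uM.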

Experiment [11] deals with Voltage-gated inwardly rectifying potassium channel KCNH2 (Homo sapiens) (UniProt Q12809). The experiment in a line: NVS_IC_hKhERGCh: NovaScreen (NVS) Ion Channel Assay for human Potassium Channel ERG (KhERGCh) (AID 2283333). The procedure, abridged:
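Cell-free radioligand competition binding on hERG protein extracted from CHO cells, read by filter-based scintillation counting 0.75 h after dosing. Primary screen at 25 uM in duplicate, actives followed in concentration series. Signal loss fitted versus DMSO.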

Experiment [12] has as its target rat Glutamate, NMDA Agonist Site (GluNMDA), Grin1 (gene 24408) (UniProt P35439). The experiment in a line: NVS_LGIC_rGluNMDA_Agonist: NovaScreen (NVS) Ligand-Gated Ion Channel Assay for rat Glutamate, NMDA Agonist Site (GluNMDA) (AID 2283327). Summed up:
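Rat forebrain membranes, radioligand binding in the agonist-site protocol; 1 h after dosing; filter-based scintillation counting. Single-concentration duplicate screen at 25 uM, then concentration-response up to 50 uM for actives; gain-of-signal vs DMSO.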

For experiment [13], the target named is human Androgen Receptor (AR), AR (gene 367) (UniProt P10275). The experiment in a line: NVS_NR_hAR: NovaScreen (NVS) Nuclear Receptor Binding Assay for human Androgen Receptor (AR) (AID 2283332). Summed up: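 LnCAP cell-free extract; radioligand displacement read by scintillation counting after 20 h. Primary screen single concentration 25 uM in duplicate, actives then run as concentration series; loss-of-signal fitted relative to DMSO baseline.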
Chain of human Androgen Receptor (AR), AR (gene 367) (P10275 whole entry, looked up): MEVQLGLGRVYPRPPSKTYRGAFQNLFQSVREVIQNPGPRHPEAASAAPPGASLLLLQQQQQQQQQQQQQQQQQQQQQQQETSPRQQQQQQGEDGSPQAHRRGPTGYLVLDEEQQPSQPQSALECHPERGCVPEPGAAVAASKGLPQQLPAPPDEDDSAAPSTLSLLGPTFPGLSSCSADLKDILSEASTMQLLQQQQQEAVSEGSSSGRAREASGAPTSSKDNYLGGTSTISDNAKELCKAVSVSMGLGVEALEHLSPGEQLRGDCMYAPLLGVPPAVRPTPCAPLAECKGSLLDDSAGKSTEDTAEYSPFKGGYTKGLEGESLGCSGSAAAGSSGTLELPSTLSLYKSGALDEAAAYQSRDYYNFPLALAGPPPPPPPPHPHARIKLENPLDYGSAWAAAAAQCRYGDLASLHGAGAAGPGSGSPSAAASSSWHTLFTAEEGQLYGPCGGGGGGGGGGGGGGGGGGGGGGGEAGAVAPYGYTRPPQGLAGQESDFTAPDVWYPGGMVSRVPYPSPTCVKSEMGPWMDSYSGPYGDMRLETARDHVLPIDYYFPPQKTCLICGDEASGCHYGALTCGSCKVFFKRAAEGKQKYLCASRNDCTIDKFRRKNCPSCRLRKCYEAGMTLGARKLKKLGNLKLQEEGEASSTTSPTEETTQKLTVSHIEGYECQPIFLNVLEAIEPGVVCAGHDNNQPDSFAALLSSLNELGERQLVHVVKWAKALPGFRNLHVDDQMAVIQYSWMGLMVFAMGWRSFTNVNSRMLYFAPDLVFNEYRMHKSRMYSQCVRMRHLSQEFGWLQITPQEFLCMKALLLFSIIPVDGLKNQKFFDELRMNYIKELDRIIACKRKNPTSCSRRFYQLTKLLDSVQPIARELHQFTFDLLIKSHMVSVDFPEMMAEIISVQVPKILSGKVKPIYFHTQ

Experiment [14] has as its target Glutamate receptor ionotropic, kainate 1 (Rattus norvegicus) (UniProt P22756). The experiment in a line: NVS_IC_rKAR: NovaScreen (NVS) Ion Channel Assay for rat Kainic Acid Receptors (KAR) (AID 2283334; active = hit-call score of the fitted dose curve at least 0.9, where 1 is the maximum; inactive = score below 0.9). The procedure, abridged:
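Radioligand displacement binding using rat forebrain membranes, 1 h incubation, filter-based scintillation counting. Screened in duplicate at 25 uM, with actives retested in concentration-response up to 50 uM; fitted against DMSO.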

The target of experiment [15] is Small conductance calcium-activated potassium channel protein 1 (Rattus norvegicus) (UniProt P70606). The experiment in a line: NVS_IC_rKCaCh: NovaScreen (NVS) Ion Channel Assay for rat Potassium Channel, Ca2+ Act., VI (KCaCh) (AID 2283336). The procedure, abridged: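 Radioligand binding to rat forebrain membranes, cell-free, read 1 hour after dosing by filter-based scintillation counting. Compounds first run in duplicate at 25 uM, actives then in concentration series; loss of signal vs DMSO indicates displacement.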
Chain of Small conductance calcium-activated potassium channel protein 1 (Rattus norvegicus) (P70606 whole entry, looked up): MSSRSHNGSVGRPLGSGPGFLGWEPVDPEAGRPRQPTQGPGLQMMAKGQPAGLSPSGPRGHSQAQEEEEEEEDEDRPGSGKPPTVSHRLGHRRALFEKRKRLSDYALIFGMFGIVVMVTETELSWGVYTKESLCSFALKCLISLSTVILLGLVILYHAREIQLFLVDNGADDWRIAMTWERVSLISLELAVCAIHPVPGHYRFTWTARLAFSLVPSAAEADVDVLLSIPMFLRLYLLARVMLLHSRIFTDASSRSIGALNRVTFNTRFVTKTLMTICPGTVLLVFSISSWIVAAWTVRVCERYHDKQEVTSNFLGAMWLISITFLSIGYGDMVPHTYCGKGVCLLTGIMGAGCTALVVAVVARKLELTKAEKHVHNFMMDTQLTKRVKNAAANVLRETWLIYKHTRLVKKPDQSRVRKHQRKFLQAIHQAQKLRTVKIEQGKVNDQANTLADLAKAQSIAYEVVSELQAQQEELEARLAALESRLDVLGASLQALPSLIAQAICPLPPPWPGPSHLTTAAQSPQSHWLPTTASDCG

Experiment [16] concerns the target rat Gamma-Aminobutyric Acid Type A Receptor BDZ, alpha 6 site (GABARa6), Gabra6 (gene 29708) (UniProt P30191). The experiment in a line: NVS_LGIC_rGABARa6: NovaScreen (NVS) Ligand-Gated Ion Channel Assay for rat Gamma-Aminobutyric Acid Type A Receptor BDZ, alpha 6 site (GABARa6) (AID 2283339). Summed up: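 Rat cerebellar membranes; radioligand binding, filtration and scintillation counting, read 1 h after dosing. Single-concentration duplicate screen at 25 uM, then concentration-response up to 50 uM for actives; loss of signal fitted versus DMSO baseline.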

For experiment [17], the target named is human Constitutive Androstane Receptor (CAR), NR1I3 (gene 9970) (UniProt Q14994). The experiment in a line: NVS_NR_hCAR_Agonist: NovaScreen (NVS) Nuclear Receptor Binding Assay for human Constitutive Androstane Receptor Agonism (CAR) (AID 2283328). The procedure, abridged: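 Cell-free TR-FRET binding readout with extracted human CAR protein, read 1 h after dosing. Gain of signal fitted against DMSO baseline. Single-concentration duplicates at 25 uM, then concentration-response up to 50 uM for actives.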
Chain of human Constitutive Androstane Receptor (CAR), NR1I3 (gene 9970) (Q14994 whole entry, looked up): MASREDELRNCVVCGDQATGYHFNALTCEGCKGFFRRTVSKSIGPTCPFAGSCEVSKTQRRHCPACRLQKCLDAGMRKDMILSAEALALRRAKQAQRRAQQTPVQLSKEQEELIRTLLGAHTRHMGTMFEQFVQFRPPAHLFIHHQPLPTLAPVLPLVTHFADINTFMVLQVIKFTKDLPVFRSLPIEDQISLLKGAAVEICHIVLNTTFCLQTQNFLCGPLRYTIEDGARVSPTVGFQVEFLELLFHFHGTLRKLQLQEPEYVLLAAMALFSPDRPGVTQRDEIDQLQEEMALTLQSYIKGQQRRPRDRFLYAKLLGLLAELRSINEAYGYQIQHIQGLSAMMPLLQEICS

The structures appear in SMILES notation. Values joined by “and” are separate entries in the source; they are usually repeats but may differ in a detail not shown here. Equal entries are not always repeated. Results filed as inconclusive are left out. Active and inactive are the calls of the source. Rule for the calls, unless noted: active = hit-call score of the fitted dose curve at least 0.9, where 1 is the maximum; inconclusive = response in the unintended direction; inactive = score below 0.9.

Chain of human Peripheral-type Benzodiazepine Receptor (PBR), TSPO (gene 706) (P30536 whole entry, looked up): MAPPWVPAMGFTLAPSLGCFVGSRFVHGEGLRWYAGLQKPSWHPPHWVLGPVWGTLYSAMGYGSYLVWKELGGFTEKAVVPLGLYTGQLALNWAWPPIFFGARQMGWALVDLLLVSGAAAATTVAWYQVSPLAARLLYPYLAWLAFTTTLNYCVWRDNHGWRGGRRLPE
Chain of rat Thyrotropin Releasing Hormone Receptor (TRH), Trhr (gene 25570) (Q01717 whole entry, looked up): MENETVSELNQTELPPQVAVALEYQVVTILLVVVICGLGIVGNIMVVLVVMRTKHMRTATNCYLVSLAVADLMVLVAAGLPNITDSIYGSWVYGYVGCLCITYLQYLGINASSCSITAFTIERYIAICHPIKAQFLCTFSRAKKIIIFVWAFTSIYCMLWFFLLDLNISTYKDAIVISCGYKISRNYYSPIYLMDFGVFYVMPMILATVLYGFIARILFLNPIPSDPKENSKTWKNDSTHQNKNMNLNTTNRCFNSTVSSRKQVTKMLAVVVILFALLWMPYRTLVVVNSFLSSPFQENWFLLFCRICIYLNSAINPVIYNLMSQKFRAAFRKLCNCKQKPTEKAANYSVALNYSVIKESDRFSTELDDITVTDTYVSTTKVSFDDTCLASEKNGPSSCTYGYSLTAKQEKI
Chain of bovine Gamma-Aminobutyric Acid Type A Receptor Agonist (GABAR Agonist), GABRA1 (gene 780973) (P08219 whole entry, looked up): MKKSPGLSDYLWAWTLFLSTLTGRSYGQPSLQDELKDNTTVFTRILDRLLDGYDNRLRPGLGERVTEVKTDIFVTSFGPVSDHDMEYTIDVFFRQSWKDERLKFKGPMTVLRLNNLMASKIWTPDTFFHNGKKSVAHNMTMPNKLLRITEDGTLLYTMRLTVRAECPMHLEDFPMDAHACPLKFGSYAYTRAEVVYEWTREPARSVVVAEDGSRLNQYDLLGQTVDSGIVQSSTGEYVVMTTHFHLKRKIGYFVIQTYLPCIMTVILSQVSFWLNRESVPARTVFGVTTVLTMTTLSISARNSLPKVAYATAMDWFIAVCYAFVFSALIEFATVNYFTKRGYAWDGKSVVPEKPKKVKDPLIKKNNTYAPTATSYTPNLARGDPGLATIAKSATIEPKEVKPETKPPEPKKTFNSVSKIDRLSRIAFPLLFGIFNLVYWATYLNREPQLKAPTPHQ
Chain of rat Glutamate, AMPA Site (AMPA), Gria1 (gene 50592) (P19490 whole entry, looked up): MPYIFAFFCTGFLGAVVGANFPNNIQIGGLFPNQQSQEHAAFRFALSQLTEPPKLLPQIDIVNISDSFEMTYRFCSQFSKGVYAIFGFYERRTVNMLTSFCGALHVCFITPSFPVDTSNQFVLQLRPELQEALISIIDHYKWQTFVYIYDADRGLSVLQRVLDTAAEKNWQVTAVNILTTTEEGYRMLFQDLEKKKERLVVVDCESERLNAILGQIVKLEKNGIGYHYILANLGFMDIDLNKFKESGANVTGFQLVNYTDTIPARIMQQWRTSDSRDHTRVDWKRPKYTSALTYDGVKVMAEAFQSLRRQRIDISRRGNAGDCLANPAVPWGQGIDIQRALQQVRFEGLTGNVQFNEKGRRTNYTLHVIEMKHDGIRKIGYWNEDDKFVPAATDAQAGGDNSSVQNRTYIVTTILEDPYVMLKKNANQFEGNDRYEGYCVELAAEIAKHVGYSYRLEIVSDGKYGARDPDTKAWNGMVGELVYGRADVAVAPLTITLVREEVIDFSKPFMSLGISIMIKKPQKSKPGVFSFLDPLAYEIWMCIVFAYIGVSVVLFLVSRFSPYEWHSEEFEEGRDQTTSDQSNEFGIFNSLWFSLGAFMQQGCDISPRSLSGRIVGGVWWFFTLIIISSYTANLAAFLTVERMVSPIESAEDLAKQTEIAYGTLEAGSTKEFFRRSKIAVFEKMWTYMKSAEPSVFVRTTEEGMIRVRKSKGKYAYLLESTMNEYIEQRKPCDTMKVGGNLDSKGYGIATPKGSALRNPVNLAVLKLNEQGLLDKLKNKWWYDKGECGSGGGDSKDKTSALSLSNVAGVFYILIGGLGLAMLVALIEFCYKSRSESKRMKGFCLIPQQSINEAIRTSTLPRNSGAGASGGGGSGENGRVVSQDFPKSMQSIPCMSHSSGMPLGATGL
Chain of human Serotonin, 5-Hydroxytryptamine Receptor 3 (5HT3), HTR3A (gene 3359) (P46098 whole entry, looked up): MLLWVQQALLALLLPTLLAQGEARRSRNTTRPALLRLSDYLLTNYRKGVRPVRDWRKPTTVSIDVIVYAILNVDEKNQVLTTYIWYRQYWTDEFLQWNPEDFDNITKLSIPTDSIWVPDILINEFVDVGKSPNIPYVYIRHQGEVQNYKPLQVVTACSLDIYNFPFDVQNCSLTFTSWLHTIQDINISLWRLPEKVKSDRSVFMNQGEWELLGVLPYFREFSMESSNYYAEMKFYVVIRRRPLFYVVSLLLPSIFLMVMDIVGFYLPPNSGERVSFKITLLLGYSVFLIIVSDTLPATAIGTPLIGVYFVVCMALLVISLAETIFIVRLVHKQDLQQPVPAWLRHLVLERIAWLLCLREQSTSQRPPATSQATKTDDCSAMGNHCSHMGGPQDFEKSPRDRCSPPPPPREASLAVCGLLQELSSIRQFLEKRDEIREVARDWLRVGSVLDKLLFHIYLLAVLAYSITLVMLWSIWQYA
Chain of rat Gamma-Aminobutyric Acid Type A Receptor BDZ, alpha 6 site (GABARa6), Gabra6 (gene 29708) (P30191 whole entry, looked up): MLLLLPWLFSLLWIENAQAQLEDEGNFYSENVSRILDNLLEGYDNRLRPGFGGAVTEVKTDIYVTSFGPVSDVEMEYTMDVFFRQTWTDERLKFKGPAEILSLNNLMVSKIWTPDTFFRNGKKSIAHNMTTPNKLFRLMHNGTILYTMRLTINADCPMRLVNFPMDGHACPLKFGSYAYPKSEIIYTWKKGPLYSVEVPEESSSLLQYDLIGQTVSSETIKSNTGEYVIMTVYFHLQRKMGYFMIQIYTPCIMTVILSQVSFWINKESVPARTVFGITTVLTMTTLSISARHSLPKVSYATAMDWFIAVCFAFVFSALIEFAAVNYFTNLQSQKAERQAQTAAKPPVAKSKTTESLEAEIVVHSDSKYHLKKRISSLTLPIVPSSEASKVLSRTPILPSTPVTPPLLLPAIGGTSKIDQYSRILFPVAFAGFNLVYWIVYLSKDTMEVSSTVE

Consider `Cc1ccc(O)c(C)c1`, for which the result in experiment [1] and in experiment [2] was inactive.

For the compound `CCC(C)(CC)c1cc(NC(=O)c2c(OC)cccc2OC)on1`, the result in [3], in [1] and in [2] was inactive.

Take `O=C(O)C(F)(F)C(F)(F)C(F)(F)C(F)(F)C(F)(F)C(F)(F)C(F)(F)C(F)(F)C(F)(F)F`: in [4], the compound was classed as inactive.

As to `Clc1ccc(C(c2ccccc2Cl)C(Cl)(Cl)Cl)cc1` (configuration not stated), in experiment [5], the outcome was inactive.

In the case of `C[C@]12CCC(=O)C=C1CC[C@@H]1[C@@H]2CC[C@@]2(C)[C@H]1CC[C@]2(C)O`, the result in experiment [6] and in [7] was inactive.

For the compound `Clc1ccc(Cl)cc1`, the compound was classed as inactive in experiment [8] and in [9].

The AC50 is the concentration at which the activity in the assay is half-maximal. For the compound `CO/C=C(/C(=O)OC)c1ccccc1COc1cccc(C(F)(F)F)n1`, the AC50 in experiment [1] was 4.21 µM (active); in experiment [2] it was 0.189 µM (active).

Consider `CCNc1nc(NC(C)C)nc(SC)n1`, for which the compound was classed as inactive in experiment [6].

With `CCCCCCOC(=O)c1ccccc1C(=O)OCCCCCC`, the outcome in [10] and in experiment [11] was inactive.

As for `CC(c1ccc(O)cc1)(c1ccc(O)cc1)c1ccc(O)cc1`, the outcome in experiment [5] and in experiment [12] was inactive.

Consider `OCC(O)CO`, for which the call in experiment [6] and in experiment [2] was inactive.

In the case of `CCOC(=O)C(O)(c1ccc(Cl)cc1)c1ccc(Cl)cc1`, the AC50 in [13] is 6.91 µM (active); in experiment [2], 10 µM (active).

As to `COS(=O)(=O)OC`, the compound was called inactive in [14].

Take `CC#Cc1cc(C)nc(Nc2ccccc2)n1`: in experiment [4], the outcome was inactive.

Consider `c1ccc(-c2ccccc2)cc1`, for which the result in experiment [15] was inactive.

Take `O=S(=O)(O)C(F)(F)C(F)(F)C(F)(F)C(F)(F)C(F)(F)C(F)(F)F`: in experiment [16], the outcome was inactive.

As for `CCCCCCCCCc1ccc(O)cc1`, the outcome in experiment [8] and in experiment [6] was inactive.

Take `CCC(=O)O[C@H]1CC[C@H]2[C@@H]3CCC4=CC(=O)CC[C@]4(C)[C@H]3CC[C@]12C`: the AC50 in [13] is 26.8 nM (active) and 48 nM (active).

As for `NS(=O)(=O)C(F)(F)C(F)(F)C(F)(F)C(F)(F)C(F)(F)C(F)(F)C(F)(F)C(F)(F)F`, the compound was classed as inactive in experiment [4].

As for `Sc1ccccc1`, the compound was called inactive in experiment [6].

Turning to `O=C(O)C(F)(F)C(F)(F)C(F)(F)C(F)(F)C(F)(F)F`, the result in [8] and in experiment [17] was inactive.

For `COc1ccc(O)c(C(C)(C)C)c1`, the outcome in [15] was inactive.

For `CC(C)(O)C(=O)Nc1ccc([N+](=O)[O-])c(C(F)(F)F)c1`, the outcome in experiment [2] was inactive.

On to `CCC(C)c1cc([N+](=O)[O-])cc([N+](=O)[O-])c1O` (configuration not stated), for which the compound was classed as inactive in experiment [4].

On to `Cc1cccc(C)c1N`, for which, in experiment [5], the call was inactive.

Values taken from PubChem BioAssay (EPA / NIEHS).
